This is an account of results in the supplement of paper PMC6555819.

For this test, the system named is LXRb:RXRa (NR concentration 270 nM, RXRa partner concentration 90 nM). Description: PBM binding z-score (relative to random genomic background probes); higher = stronger binding; sequences stand for … in GC…GCGATTGACAGCGTAGAATGAAGG
The protocol: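 Protein-binding microarray (Agilent 4x180K custom design, double-stranded 60-nt probes: 5' GC cap, 34-nt variable region, 24-nt constant primer region; full probe sequence given). Purified or IVT nuclear receptor:RXRα heterodimers (3:1 NR:RXRα, mostly 270:90 nM) or homodimers were incubated for 1 h in PBS with 2% milk and no ligand, then detected with Alexa488 antibodies. Fluorescence from o1-orientation probes (~5 replicates averaged) was converted to z-scores against 500 random hg19 background probes. Variable regions are seed direct-repeat (DR0–DR5) sites, all their single-nucleotide variants and half-site ablations.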
The sequence CCTAGTTGTTCAGGAGGTCACACACCGGATATGA registered a PBM binding z-score of 3.76.
Take CAAACCAGGTCAAGAGGTCAAAGTCCGCTTCCCG: the PBM binding z-score turned out to be 5.73.
Next, CCTACTGGGCCAAAAAGGTCATTGATGCCGATAA: 3.74; TTGCCTAGGTCATTGGGCCAGTATAGTACGCATC: 2.28; CGTCAAAGATCAAGGTAACGTAACAGAAAGCAGC: 0.0744.
Next, AGAATGAGGTCAAGATCAGGGAAACAGAATACAT: 5.08.
CGAACTAGGTCATCCAGGTCAGTGAATACATTGA returned a PBM binding z-score of 2.98.
Next, GCATATAGGTAATACAAGGTCAAAGTCCGATTGT: 5.63.
In turn, GCTGCTAGGTCAACTGATGGTCATCTAAAGCTCG displayed a PBM binding z-score of 2.18.
Sequence TAGCCTAGGGCATTCAGGGGCCAGTATAGAAAGC returned a PBM binding z-score of -0.231.
The same measure for AGAATGGGGTTATACGTAGATCAGGGAAGAAAGT: 4.38; for ATCTCTAGGTTAAGATAGTTCAGTGAATGCAAAT: 3.33; for CAAACTAGGTCACGAGAGGTCAAAGTCGAATGAC: 7.33.
The same measure for CGTCCAAGGTCAAGGTCAATGAAAGAGACTCGAA: 4.94; for ATATGTAGGTTATCGGGTCATACAGTTTGCGCAT: 3; for AGAATGAGGTTACTAAAGATCAGGGAAACGCTTG: 5.45.
The same measure for CGAACTAGGTCGAGGACAGTGAATCTCCGCACGC: -0.262.
With CGAACAAGGTCATTGACAGGACAGTGAATAGTAA, the PBM binding z-score is 4.62.
The same measure for CCTACTGGGCCTAAGGTCATTGATTCCAATGCTC: 3.36.
Next, ACGCGGAGGACAAAGGTCAGAGCTACGCCAGTGA: 3.19; GATACAGGGTCAGCTACAGGCCAGAGTATGGAAA: 2.51.
Next, TCTTGTAGATCGATAGAGGTTAAGAAAGTGCGCT: 1.52; CGAACTAGGTCATCCAGGACCGTGAATACATTGA: 1.72.
In turn, GATACAGGGTCGGCTAGAGGCCAGAGTATGGAAA displayed a PBM binding z-score of 0.129.
The same measure for ATATGTAGGTTAGCTGGGGTCCTTCAGACTAGGC: 0.853.
The same measure for TATTCAGGGTCAAAGGCCAGAGTACGAATGTCGA: 5.77.
Next, ACTCGGAGGACAAAGGTCAGGGCTACGCCAGTGA: 3.29.
TGAATGAGGTTAAATATCAGGGAACGTGGCGTCG returned a PBM binding z-score of 1.79.
The same measure for TCTGCTAGGTCAACGTTGGTCAGCTAATCTGCTA: 1.61.
Regarding TAGCCTAGGTCGTTCAGGGGCCAGTATAGAAAGC, the PBM binding z-score amounted to 0.582.
Next, CGTCCAAAGTCAAAGGTCAGTGAAGAGATGACGG: 3.44; CGTCAAACTTCAACTAAGGTAACGTAAAGCACGC: 0.543; CGTCAAAGTTCAACTGAGGTAACGTAAAGCACGC: 4.09.
Sequence ATCGAAAGGTCGACGCGGTGAGTATACACCGTTT returned a PBM binding z-score of 2.25.
Next, CCTACTGGTCCAAGGTCATTGATCAGTCAAAGCA: 3.52.
The same measure for CCTACGGGGCCACGAAAGGTCATTGATTCAGTGA: 5.02; for ATCGAAAGGTCTAAGGTGAGTATACCCACCCGAA: 0.196; for TAGCCTAGGTCATTCAGGGGCAAGTATAGAAAGC: 4.97.
CCGACTGGGGCAAGGTCACCATAACGCACAGCCA showed a PBM binding z-score of 2.81.
The same measure for ATATGTAGGTTAGCTGAGGTCATTCAGACTAGGC: 4.72.
